Screens: PubChem, Broad Institute
C diff growth: inhibitors of Clostridium difficile growth; Clostridium difficile clinical isolate growth, OD600, 24 h; stronger effect = lower value; growth activity, negative = inhibition, % at 16 µg/mL (by protocol); actives 0.25% (n = 86,000);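 active = mean growth activity at or below -80% and every replicate also at or below -80%; inconclusive = mean at or below -80% but some replicate above -80%; inactive = mean growth activity above -80%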
Pf Dd2 inh: P. falciparum Dd2 growth inhibition; SYBR Green, 72 h; stronger effect = lower value; activity change, % at 10 µM; actives 2.3% (n = 94,000); AID 1159554; in the data active = activity change below about -80%; inconclusive = no clear call, values can overlap the other calls
T cruzi growth-1: inhibitors of T. cruzi proliferation; inhibition, % at 8.34 µM; T. cruzi beta-gal in NIH3T3, GalScreen luminescence, 90 h; actives 5.9% (n = 77,000);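 active = mean inhibition above about 93%, with at least 55% of replicates each passing it, limit read from the data, passing the limit was not always enough; inconclusive = only one of those two conditions holds; inactive = neither condition holds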
T cruzi growth-2: inhibitors of T. cruzi proliferation; inhibition, % at 8.35 µM; shares compounds with T cruzi growth-1; AID 651739; actives 72% (n = 5,600); T. cruzi beta-gal in NIH3T3, GalScreen luminescence, 90 h;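 active = mean replicate inhibition above about 95% and at least 55% of replicates individually reaching it, limit read from the data; inconclusive = only one of the two criteria is met; inactive = neither criterion is met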
T cruzi growth-3: inhibitors of T. cruzi proliferation; shares compounds with T cruzi growth-1; T. cruzi beta-gal in NIH3T3, GalScreen luminescence, 90 h; inhibition, % at 2.09 µM; actives 21% (n = 5,600);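 active = mean inhibition above about 95%, with at least 55% of replicates also reaching it, limit read from the data; inconclusive = meets just one of the two conditions; inactive = meets neither condition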
3T3 cytotox: NIH/3T3 (mouse) viability loss | shares compounds with T cruzi growth-1 | NIH/3T3 viability, CellTiter-Glo ATP luminescence, 90 h | cytotoxicity (signal decrease), % at 8.35 µM | actives 14% (n = 5,600) | AID 651742;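 active = mean signal decrease across replicates above about 35% based on untreated-well scatter, with enough replicates individually passing, limit read from the data; inconclusive = no rule stated though some were filed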
3T3 cytotox 2: cytotoxicity in mouse NIH/3T3 fibroblasts | shares compounds with T cruzi growth-1 | actives 56% (n = 5,600) | AID 651744 | NIH/3T3 viability, CellTiter-Glo ATP luminescence, 90 h | inhibition, % at 24.9 µM;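 active = mean loss of cell viability signal at or above a set limit, and enough replicates individually reaching it; inconclusive = meets only the mean limit or only the replicate share; inactive = meets neither condition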
Hits are given with their value; 0 = inactive; ? = inconclusive; - = no result shown. Most compounds without a hit are left out; they make up all but 6.7% or so of the library.

SMILES	C diff growth	Pf Dd2 inh	T cruzi growth-1	T cruzi growth-2	T cruzi growth-3	3T3 cytotox	3T3 cytotox 2
C[C@H](CO)N1C[C@H](C)[C@H](CN(C)CC2CCCCC2)Oc2c(NC(=O)Nc3cccc4ccccc34)cccc2C1=O	0	0	0	-	-	-	-
CCCC(=O)Nc1ccc2c(c1)OC[C@H](C)N(Cc1cccc(F)c1)C[C@H](C)[C@@H](OC)CN(C)C2=O	0	0	-	-	-	-	-
C[C@H](CO)N1C[C@H](C)[C@@H](CN(C)C(=O)Nc2cccc3ccccc23)Oc2c(NC(=O)C3CCOCC3)cccc2C1=O	0	0	0	-	-	-	-
C[C@@H]1CN([C@@H](C)CO)C(=O)Cc2cc(NC(=O)Nc3ccc4c(c3)OCO4)ccc2O[C@@H]1CN(C)S(C)(=O)=O	0	0	0	-	-	-	-
CC(C)NC(=O)Nc1cccc2c1O[C@H](CN(C)S(=O)(=O)c1cccs1)[C@@H](C)CN([C@@H](C)CO)C2=O	0	0	0	-	-	-	-
Cc1noc(C)c1NC(=O)Nc1ccc2c(c1)C(=O)N([C@H](C)CO)C[C@@H](C)[C@H](CN(C)Cc1ccc(C(=O)O)cc1)OCCCC[C@@H](C)O2	-	0	0	-	-	-	-
CC(C)CC#Cc1ccc2c(c1)O[C@H](CN(C)C(=O)Nc1ccccc1F)[C@@H](C)CN([C@@H](C)CO)S2(=O)=O	0	0	0	-	-	-	-
CN1c2ccc(Br)cc2[C@H]2[C@H](CCN2S(=O)(=O)c2cccc(F)c2)[C@@H]1CO	0	0	116.6	102.8	0	0	0
CN1C(=O)c2cc(NC(=O)c3cccs3)ccc2OC[C@@H]2O[C@H](CC(=O)N3CCCCC3)CC[C@H]21	0	0	0	-	-	-	-
C[C@H](CO)N1C[C@H](C)[C@H](CN(C)Cc2ccc(C(F)(F)F)cc2)Oc2ccc(NC(=O)c3ccncc3)cc2CC1=O	0	0	0	-	-	-	-
COc1cccc(S(=O)(=O)N(C)C[C@@H]2Oc3ncc(C#CC(C)C)cc3C(=O)N([C@@H](C)CO)C[C@H]2C)c1	0	0	0	-	-	-	-
O=S(=O)(c1ccc(F)cc1)N1CCCCN2[C@H](C1)[C@@H](c1ccc(-c3ccccc3)cc1)[C@@H]2CO	0	0	102.7	107.6	0	0	61.9
C[C@@H]1CN([C@@H](C)CO)S(=O)(=O)c2ccc(-c3ccccc3F)cc2O[C@@H]1CN(C)S(C)(=O)=O	0	0	0	-	-	-	-
CS(=O)(=O)Nc1ccc2c(c1)[C@@H]1C[C@@H](CC(=O)NCc3ccncc3)O[C@H](CO)[C@@H]1O2	0	0	117	0	0	0	0
CC(C)NC(=O)N1CCCCN2[C@H](C1)[C@H](c1ccc(C#Cc3ccccc3)cc1)[C@@H]2CO	0	0	0	-	-	-	-
C[C@H](CO)N1C[C@H](C)[C@@H](CN(C)CC2CCCCC2)Oc2c(NC(=O)c3ccc(-c4nccs4)cc3)cccc2C1=O	0	0	0	-	-	-	-
CN1CCN(C(=O)C[C@H]2C[C@@H]3c4cc(NC(=O)C5CCC5)ccc4O[C@@H]3[C@H](CO)O2)CC1	0	0	0	-	-	-	-
CCC(=O)N1[C@@H]2Cn3c(ccc(-c4cccnc4)c3=O)[C@H]1[C@@H](C(=O)NC1CCC1)[C@@H]2CO	0	0	0	-	-	-	-
C[C@@H]1CCCCO[C@H](CN(C)Cc2ccc(C(=O)O)cc2)[C@H](C)CN([C@@H](C)CO)C(=O)c2cc(NC(=O)Nc3cccc4ccccc34)ccc2O1	0	0	0	-	-	-	-
C[C@@H]1CN([C@@H](C)CO)S(=O)(=O)c2ccc(C#Cc3ccccc3)cc2O[C@@H]1CN(C)S(C)(=O)=O	0	0	0	-	-	-	-
Cc1ccc(S(=O)(=O)N(C)C[C@@H]2Oc3c(NC(=O)NC4CCCCC4)cccc3C(=O)N([C@H](C)CO)C[C@@H]2C)cc1	0	0	0	-	-	-	-
C[C@@H]1CN([C@H](C)CO)C(=O)c2cc(NC(=O)Nc3cccc4ccccc34)ccc2O[C@@H](C)CCCCO[C@@H]1CN(C)Cc1ccc(C(F)(F)F)cc1	0	-87	?	102	108	0	0
C[C@@H]1CN([C@@H](C)CO)C(=O)c2cc(C#CCc3ccccc3)cnc2O[C@@H]1CN(C)C(=O)C1CCC1	0	0	0	-	-	-	-
Cc1ccccc1S(=O)(=O)N1[C@H](C#N)[C@H](c2ccc(-c3ccc(F)cc3)cc2)[C@@H]1CO	0	0	0	-	-	-	-
CCCC#Cc1ccc2c(c1)O[C@H](CN(C)C(=O)C1CCC1)[C@H](C)CN([C@@H](C)CO)S2(=O)=O	0	0	98	107	0	0	45
SMILES	C diff growth	Pf Dd2 inh	T cruzi growth-1	T cruzi growth-2	T cruzi growth-3	3T3 cytotox	3T3 cytotox 2
COc1ccccc1S(=O)(=O)N(C)C[C@@H]1Oc2ncc(-c3ccc(C)cc3)cc2C(=O)N([C@@H](C)CO)C[C@H]1C	0	0	101	102	0	0	55
C[C@@H]1CN([C@@H](C)CO)C(=O)CCCn2nncc2CO[C@@H]1CN(C)C(=O)NC1CCCC1	0	0	?	0	0	0	0
C[C@H](O)C#Cc1ccc2c(c1)O[C@H](CN(C)Cc1ccncc1)[C@H](C)CN([C@H](C)CO)S2(=O)=O	0	0	0	-	-	-	-
C[C@H](CO)N1C[C@H](C)[C@H](CN(C)Cc2ccc(Oc3ccccc3)cc2)Oc2cc(-c3ccncc3)ccc2S1(=O)=O	0	0	123.7	101.3	103.8	63.6	64.1
O=C(C[C@H]1C[C@@H]2c3cc(NC(=O)c4cccnc4)ccc3O[C@@H]2[C@H](CO)O1)NCc1cccnc1	-	0	98	0	0	0	0
N#C[C@@H]1[C@H](c2ccc(-c3cccc(F)c3)cc2)[C@H](CO)N1C(=O)NC1CCCC1	0	0	97	109	104	0	0
CN(C)CC#Cc1ccc([C@@H]2[C@@H](CO)N3CCCCN(S(=O)(=O)c4ccccc4F)C[C@H]23)cc1	0	0	111	98	0	0	85
C[C@H](CO)N1C[C@H](C)[C@@H](CN(C)Cc2ccccc2)OCCCC[C@H](C)Oc2ccc(NC(=O)Nc3cccc4ccccc34)cc2C1=O	0	0	-	-	-	-	-
COc1ccc(NC(=O)N2CCCCN3[C@H](CO)[C@H](c4ccc(C5=CCCC5)cc4)[C@@H]3C2)cc1	0	0	117	96	107	0	?
N#C[C@H]1[C@H](c2ccc(C3=CCCC3)cc2)[C@H](CO)N1c1nc(-c2ccccc2)cs1	0	0	0	-	-	-	-
